Measured values reported in ChEMBL document CHEMBL3988442, “University of Dundee, Small-Polar-MMV Screening Library” (2021).
For some assays here: Results with a measured potency or affinity are listed apart.

What was measured:
Parameters in all cases: scale not given: direction of the effect not stated beside the values
[1] = target: Protein translocase subunit SecA (Escherichia coli (strain K12)) (UniProt P10408); assay: Assay to Identify E. coli SecA ATPase Inhibitors; format: functional; conditions: 30 µM
[2] = target: T1, Ubiquitin-activating enzyme e1, putative (Leishmania donovani (strain BPK282A1)) (UniProt E9BSI1); assay: Leishmania donovani Ubiquitin Activating Enzyme (LdE1); format: functional; conditions: 30 µM
T1 sequence (whole entry): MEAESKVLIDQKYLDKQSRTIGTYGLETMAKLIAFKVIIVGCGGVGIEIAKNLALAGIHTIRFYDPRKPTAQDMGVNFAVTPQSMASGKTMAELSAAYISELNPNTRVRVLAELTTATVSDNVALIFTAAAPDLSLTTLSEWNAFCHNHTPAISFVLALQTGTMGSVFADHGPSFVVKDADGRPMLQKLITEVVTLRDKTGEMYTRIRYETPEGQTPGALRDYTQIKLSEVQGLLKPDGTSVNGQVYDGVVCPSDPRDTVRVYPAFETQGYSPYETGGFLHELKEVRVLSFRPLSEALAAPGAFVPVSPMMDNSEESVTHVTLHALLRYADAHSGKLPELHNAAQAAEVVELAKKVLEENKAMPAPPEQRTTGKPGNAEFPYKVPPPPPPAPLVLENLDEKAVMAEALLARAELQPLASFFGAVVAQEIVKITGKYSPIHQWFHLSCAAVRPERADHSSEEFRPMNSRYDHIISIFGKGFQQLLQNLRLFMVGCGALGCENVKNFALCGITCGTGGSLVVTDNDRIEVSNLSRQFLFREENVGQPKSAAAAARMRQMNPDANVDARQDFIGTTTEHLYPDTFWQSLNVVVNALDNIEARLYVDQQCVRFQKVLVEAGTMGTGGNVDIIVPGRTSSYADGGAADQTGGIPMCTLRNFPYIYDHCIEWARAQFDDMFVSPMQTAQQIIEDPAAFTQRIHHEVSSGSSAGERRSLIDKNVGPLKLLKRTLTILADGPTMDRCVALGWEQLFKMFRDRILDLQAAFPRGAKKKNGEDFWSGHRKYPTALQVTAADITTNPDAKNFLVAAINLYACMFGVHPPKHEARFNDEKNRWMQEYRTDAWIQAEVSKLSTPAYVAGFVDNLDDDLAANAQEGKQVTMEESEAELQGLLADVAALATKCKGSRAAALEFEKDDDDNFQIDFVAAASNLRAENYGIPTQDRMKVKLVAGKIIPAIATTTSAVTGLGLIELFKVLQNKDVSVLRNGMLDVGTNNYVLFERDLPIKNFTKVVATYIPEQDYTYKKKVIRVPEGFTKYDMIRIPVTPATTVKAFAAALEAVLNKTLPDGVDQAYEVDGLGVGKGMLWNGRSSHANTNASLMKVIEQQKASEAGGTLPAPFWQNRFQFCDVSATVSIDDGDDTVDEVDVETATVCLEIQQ

[3] = target: Sialic acid-binding Ig-like lectin 9 (Homo sapiens) (UniProt Q9Y336); assay: Hs-Siglec9 ALPHAscreen SOP 20170721; conditions: 10 µM
Trypanosoma cruzi = assay: Trypanosoma cruzi phosphomannomutase and mannose-1-phosphate guanylyltransferase assay; format: functional; conditions: 10 µM
[4] = target: T2, Arginase-2, mitochondrial (Homo sapiens) (UniProt P78540); assay: in vitro enzyme assay to detect the production of urea directly proportional to the activity of Arginase II; format: functional; conditions: 33.3 µM; further: in the data most compounds retested in dose-response had high values
T2 sequence (whole entry): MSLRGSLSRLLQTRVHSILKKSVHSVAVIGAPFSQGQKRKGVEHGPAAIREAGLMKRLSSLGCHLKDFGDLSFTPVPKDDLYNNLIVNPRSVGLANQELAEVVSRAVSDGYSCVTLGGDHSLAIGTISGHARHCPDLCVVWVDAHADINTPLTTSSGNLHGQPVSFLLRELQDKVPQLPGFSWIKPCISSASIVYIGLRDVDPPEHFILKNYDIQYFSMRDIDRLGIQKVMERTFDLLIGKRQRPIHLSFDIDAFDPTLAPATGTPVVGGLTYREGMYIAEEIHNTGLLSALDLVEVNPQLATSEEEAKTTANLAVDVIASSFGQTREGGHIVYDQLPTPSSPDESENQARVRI

[5] = target: T3, Proteasome subunit beta (Trypanosoma cruzi) (UniProt O96673); assay: Trypanosoma cruzi proteasome chymotrypsin-like activity (TcProtChymo) assay.; further: in the data most compounds retested in dose-response had high values; format: functional; conditions: 9.37 µM
T3 sequence (whole entry): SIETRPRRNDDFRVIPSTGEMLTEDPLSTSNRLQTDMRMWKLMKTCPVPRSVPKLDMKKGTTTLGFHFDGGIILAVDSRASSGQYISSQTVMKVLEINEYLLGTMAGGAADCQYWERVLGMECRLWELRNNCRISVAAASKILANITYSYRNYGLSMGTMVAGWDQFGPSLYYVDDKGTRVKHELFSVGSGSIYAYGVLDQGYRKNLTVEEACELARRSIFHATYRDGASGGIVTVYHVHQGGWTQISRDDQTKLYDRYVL

Homo sapiens = species: Homo sapiens; assay: To identify inhibition of the IFN signalling (Jak-Stat) pathway via expression of an eGFP reporter gene under the control of an IFN-stimulated response element (ISRE) containing MxA promoter.; format: functional; conditions: 30 µM
[6] = target: T4, Tyrosyl-tRNA synthetase, putative (Trypanosoma cruzi (strain CL Brener)) (UniProt Q4DSP6); assay: Trypanosoma cruzi tyrosyl tRNA synthetase (TcYRS) _High Tyrosine SOP; format: functional; conditions: 30 µM; further: in the data most compounds retested in dose-response had high values
T4 sequence (whole entry): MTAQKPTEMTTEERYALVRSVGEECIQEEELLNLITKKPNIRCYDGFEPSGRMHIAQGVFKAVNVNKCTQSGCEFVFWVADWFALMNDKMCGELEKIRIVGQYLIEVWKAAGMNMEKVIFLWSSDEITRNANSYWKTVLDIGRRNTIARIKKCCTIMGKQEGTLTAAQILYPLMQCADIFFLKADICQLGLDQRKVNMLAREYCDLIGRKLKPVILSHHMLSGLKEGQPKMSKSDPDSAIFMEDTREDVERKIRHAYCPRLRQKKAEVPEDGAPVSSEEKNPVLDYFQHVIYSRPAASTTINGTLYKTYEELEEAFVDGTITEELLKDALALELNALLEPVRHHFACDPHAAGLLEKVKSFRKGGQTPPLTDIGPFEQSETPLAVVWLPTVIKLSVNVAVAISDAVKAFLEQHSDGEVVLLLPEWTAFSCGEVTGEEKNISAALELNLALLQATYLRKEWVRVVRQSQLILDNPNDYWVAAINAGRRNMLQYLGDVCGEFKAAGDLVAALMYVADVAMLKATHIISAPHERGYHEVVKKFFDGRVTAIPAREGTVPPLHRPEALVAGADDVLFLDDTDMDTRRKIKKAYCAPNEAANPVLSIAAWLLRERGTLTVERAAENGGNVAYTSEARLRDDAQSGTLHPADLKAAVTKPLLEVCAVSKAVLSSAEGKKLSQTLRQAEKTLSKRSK

[7] = target: T4, Tyrosyl-tRNA synthetase, putative (Trypanosoma cruzi (strain CL Brener)); assay: Trypanosoma cruzi tyrosyl tRNA synthetase (TcYRS) SOP; format: functional; conditions: 30 µM
[8] = target: Chromo domain-containing protein 1 (Saccharomyces cerevisiae (strain ATCC 204508 / S288c) (Baker's yeast)) (UniProt P32657); assay: ScCHD-1 Enzyme Inhibition Assay; format: functional; conditions: 30 µM; further: in the data most compounds retested in dose-response had high values
Chain of Chromo domain-containing protein 1 (Saccharomyces cerevisiae (strain ATCC 204508 / S288c) (Baker's yeast)) (P32657 whole entry, the tested form may be a part): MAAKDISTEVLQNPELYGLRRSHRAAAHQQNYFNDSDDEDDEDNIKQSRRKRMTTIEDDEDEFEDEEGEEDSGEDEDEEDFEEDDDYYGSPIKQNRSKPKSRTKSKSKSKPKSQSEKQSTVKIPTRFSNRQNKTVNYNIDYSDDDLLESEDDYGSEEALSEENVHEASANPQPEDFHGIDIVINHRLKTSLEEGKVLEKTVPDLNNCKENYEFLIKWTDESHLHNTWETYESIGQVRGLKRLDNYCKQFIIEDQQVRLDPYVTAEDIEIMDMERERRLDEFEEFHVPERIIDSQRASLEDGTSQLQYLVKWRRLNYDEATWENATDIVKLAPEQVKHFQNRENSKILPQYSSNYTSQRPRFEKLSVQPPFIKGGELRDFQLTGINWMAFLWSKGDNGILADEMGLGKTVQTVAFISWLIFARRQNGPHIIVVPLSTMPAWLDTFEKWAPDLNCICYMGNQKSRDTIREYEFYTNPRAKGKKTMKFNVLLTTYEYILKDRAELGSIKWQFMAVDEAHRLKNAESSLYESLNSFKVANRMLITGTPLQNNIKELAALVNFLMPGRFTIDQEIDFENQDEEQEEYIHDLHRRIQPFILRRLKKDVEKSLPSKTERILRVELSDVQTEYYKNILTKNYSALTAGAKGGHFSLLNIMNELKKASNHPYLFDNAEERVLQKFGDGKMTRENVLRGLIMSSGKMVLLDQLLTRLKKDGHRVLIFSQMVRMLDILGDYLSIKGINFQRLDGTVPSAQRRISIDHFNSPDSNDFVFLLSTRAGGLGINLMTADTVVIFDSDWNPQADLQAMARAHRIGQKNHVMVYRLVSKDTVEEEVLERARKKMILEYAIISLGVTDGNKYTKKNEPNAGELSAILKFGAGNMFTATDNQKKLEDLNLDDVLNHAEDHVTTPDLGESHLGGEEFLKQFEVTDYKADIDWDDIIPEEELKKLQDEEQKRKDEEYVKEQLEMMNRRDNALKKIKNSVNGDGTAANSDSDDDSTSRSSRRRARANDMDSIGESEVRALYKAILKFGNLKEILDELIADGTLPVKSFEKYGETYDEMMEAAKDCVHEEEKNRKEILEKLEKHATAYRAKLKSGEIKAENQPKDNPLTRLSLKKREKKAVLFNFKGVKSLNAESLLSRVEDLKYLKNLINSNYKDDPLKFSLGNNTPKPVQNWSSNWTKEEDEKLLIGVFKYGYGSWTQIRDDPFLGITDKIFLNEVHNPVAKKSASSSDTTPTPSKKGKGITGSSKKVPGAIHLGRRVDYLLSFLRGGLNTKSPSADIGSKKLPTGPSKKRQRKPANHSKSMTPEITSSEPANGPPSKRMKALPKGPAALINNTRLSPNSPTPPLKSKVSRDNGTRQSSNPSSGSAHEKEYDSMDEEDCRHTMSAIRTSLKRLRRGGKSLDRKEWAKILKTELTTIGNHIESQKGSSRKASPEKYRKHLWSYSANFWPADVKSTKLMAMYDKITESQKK

Chain of Sialic acid-binding Ig-like lectin 9 (Homo sapiens) (Q9Y336 whole entry): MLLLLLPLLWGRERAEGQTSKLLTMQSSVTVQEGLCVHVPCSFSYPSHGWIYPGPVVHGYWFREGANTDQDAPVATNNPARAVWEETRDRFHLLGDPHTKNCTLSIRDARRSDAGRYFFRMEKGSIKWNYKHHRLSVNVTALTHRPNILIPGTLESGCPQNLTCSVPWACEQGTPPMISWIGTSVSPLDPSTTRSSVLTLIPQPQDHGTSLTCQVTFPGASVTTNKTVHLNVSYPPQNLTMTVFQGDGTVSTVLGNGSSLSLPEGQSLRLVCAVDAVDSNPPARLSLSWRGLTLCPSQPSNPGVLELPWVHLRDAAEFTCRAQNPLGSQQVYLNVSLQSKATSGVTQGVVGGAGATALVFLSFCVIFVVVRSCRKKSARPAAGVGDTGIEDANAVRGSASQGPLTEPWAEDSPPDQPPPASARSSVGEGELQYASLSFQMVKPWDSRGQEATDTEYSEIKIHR
Chain of Protein translocase subunit SecA (Escherichia coli (strain K12)) (P10408 whole entry): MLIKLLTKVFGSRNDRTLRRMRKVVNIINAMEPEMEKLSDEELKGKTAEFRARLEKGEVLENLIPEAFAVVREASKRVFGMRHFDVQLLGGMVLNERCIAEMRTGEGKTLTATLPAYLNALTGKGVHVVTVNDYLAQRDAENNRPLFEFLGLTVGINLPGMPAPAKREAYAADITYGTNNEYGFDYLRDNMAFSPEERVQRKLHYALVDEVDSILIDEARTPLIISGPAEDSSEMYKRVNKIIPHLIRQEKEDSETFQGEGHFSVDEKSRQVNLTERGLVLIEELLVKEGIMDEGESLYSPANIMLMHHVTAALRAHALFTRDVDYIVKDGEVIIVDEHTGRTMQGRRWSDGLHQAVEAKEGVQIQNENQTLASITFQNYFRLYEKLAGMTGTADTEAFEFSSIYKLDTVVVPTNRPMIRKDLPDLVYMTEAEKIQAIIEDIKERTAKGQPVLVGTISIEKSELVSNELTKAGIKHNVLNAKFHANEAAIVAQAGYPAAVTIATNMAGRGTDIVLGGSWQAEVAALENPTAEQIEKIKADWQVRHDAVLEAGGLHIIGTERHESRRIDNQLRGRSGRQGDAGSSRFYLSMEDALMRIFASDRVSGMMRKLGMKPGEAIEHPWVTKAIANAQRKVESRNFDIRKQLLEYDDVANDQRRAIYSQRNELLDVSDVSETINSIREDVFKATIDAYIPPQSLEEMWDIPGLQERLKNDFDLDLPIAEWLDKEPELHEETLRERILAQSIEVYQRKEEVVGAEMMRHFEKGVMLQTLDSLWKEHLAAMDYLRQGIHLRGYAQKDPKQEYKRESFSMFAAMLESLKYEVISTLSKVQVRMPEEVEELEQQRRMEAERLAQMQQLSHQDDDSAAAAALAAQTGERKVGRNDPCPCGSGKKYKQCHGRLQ

Structure (SMILES)	Percent Effect [1] [%]	Percent Effect [2] [%]	Percent Effect [3] [%]	Percent Effect (Trypanosoma cruzi) [%]	Percent Effect [4] [%]	Percent Effect [5] [%]	Percent Effect (Homo sapiens) [%]	Percent Effect [6] [%]	Percent Effect [7] [%]	Percent Effect [8] [%]
CCc1nc(C)ncc1C(=O)N1CCCC(n2nc(C)nc2C)C1 (stereo not given)	-0.229	-53.9	-2.48	8.92	-3.69	0.0853	-15.3	-3.35	6.02	-2.45
CC(C)C(=O)N1CCC2(CCCN(CCOc3ccccc3)C2)C1 (stereo not given)	-6.57	1.3	-1.94	-3	1.83	1.63	7.35	2.9	10	11.6
CC(C)c1cc(NC(=O)CN2CCC(N3CCCCC3)CC2)on1	-2.28	20.8	11.8	6.53	-1.43	9.3	-6.15	11.8	32.9	-5.62
CCc1nc(CN2CCN(C(=O)C3CCCCC3)CC2)cs1	-3.52	17.9	-8.26	7.23	1.64	8.28	12	5.26	20.5	-7.32
Cn1c(CN2CCCC2c2noc(C3CC3)n2)cc(=O)n(C)c1=O (stereo not given)	-8.17	2.67	-1.87	-3.01	-3.99	5.85	13.9	0.526	0	-5.06
